Screening results deposited in PubChem by Sanford-Burnham Center for Chemical Genomics.
This is a sample that favours compounds with a hit; in the whole collection about 4% have one here.
TWEAK-Fn14 inh: blocks TWEAK-Fn14 interaction in a reporter cell assay; TWEAK-stimulated Fn14 reporter cells, luciferase luminescence, 8 h; inhibition, % at 10 µM; 2% of 360,000 active; AID 1159606; in the data active means inhibition above about 50%
HIF-2a block: blocks HIF-2a reporter activity | inhibition, % at 18.8 µM | 0.72% of 360,000 active | 786-0 RCC cells HIF-2a reporter, luciferase luminescence, overnight;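 active means inhibition of the luminescence signal of 40% or more relative to plate controls, in a single-dose primary screen at 18.75 µM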
KKLEB cytotox: CF airway cell cytotoxicity counter-screen; KKLEB CF airway cells viability, ATPlite luminescence, overnight; hits give low values; cells stimulated with P. aeruginosa culture filtrate; activity change (cytotoxicity), % at 5 µM; 0.36% of 360,000 active;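 active means corrected activity change at or below -50% at 5 µM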
TROY NFkB inh: TROY signaling inhibition | Q293 LMP1-TROYcd NF-kB luciferase reporter, 4 h | inhibition, % at 10 µM | 0.98% of 360,000 active | AID 1347056;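 active means compounds whose plate-normalised and pattern-corrected inhibition of the luciferase reporter signal at the single screening dose is 50% or more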
Peg3 prom inh: reduces Peg3 promoter-driven luciferase expression in HeLa. HeLa PEG-Prom luciferase reporter, luminescence, overnight. inhibition, % at 20 µM. 1.7% of 360,000 active. AID 588405;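 active means inhibition of at least 50% at 20 µM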
CF NFkB block: inhibitors of cystic fibrosis induced NF-kB; KKLEB NF-kB-GFP reporter, PAF-induced, GFP fluorescence overnight; 0.86% of 360,000 active; AID 588850; inhibition, % at 5 µM;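 active means at least 50% inhibition at 5 µM, scaled per plate between neutral and stimulator controls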;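 further: PAF is a Pseudomonas aeruginosa culture filtrate used as stimulus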
Of the large screens only hits and unclear results are named; the others gave an inactive call.

CC(C)(OOC1(c2ccccc2)NC(=O)c2ccccc21)c1ccccc1 (configuration not stated)	none (no result: KKLEB cytotox, Peg3 prom inh, CF NFkB block)
Cc1ccsc1/C=C1\C(=O)NC(=S)N(C)C1=O	Peg3 prom inh 90
CN1C(=O)/C(=C/c2ccc(Cl)s2)C(=O)NC1=S	Peg3 prom inh 55, CF NFkB block 66
Nc1c(C(=O)OCC2CCCO2)c2nc3ccccc3nc2n1Cc1cccs1 (configuration not stated)	TROY NFkB inh 68
COc1ccc(-n2c(-c3ccccc3F)nc3ccccc3c2=O)cc1	none
CN1CCN(c2cccc3c2C(=O)c2ccccc2C3=O)CC1	TWEAK-Fn14 inh 55, TROY NFkB inh 64
CCCCCCC(C)(C)c1ccc([C@@H]2C[C@H](O)CC[C@H]2CCCO)c(O)c1	Peg3 prom inh 83
COc1cc2cc(C(=O)N3CC(COS(C)(=O)=O)c4ccc(O)cc43)[nH]c2c(OC)c1OC (configuration not stated)	TWEAK-Fn14 inh 108, HIF-2a block 83, KKLEB cytotox -96, TROY NFkB inh 72, Peg3 prom inh 99, CF NFkB block 88
CC(C)(C)C(=O)N1Cc2cc(-c3ccccc3)ccc2-n2nncc2C1	none
COCCNC(=O)c1c(N)n(CCC(C)C)c2nc3ccccc3nc12	TROY NFkB inh 73
COCCNC(=O)c1c(NC(=O)c2ccc(Br)o2)n(Cc2ccccc2)c2nc3ccccc3nc12	TWEAK-Fn14 inh 58, TROY NFkB inh 68
CN1C[C@H](CNC(=O)OCc2ccccc2)C[C@@H]2c3cccc4c3c(cn4C)C[C@H]21	TWEAK-Fn14 inh 60
CCc1ccc(N2C(=O)NC(=O)C(CCc3ccncc3)(CCc3ccncc3)C2=O)cc1	none
O=C(NCCN1CCC2(CC1)C(=O)NCN2c1cccc(F)c1)c1ccc2ccccc2c1	none (no result: KKLEB cytotox, Peg3 prom inh, CF NFkB block)
C#C[C@]1(O)CC[C@H]2[C@@H]3[C@H](O)C[C@H]4C[C@@H](O)CC[C@]4(C)[C@H]3CC[C@@]21C	none
Cc1cc(C)cc(N2C(=O)NC(=O)/C(=C/c3cccn3-c3ccc(Cl)cc3)C2=O)c1	TWEAK-Fn14 inh 104, HIF-2a block 43, TROY NFkB inh 69, Peg3 prom inh 99, CF NFkB block 61
OCC1CN1C1CCCCC1 (configuration not stated)	none
CC(C)CCn1c(N)c(C(=O)NCc2cccs2)c2nc3ccccc3nc21	TWEAK-Fn14 inh 63, TROY NFkB inh 68
COCCCNC(=O)c1c(NC(=O)c2ccco2)n(Cc2ccccc2)c2nc3ccccc3nc12	none (no result: TROY NFkB inh)
O=C1NC(=O)C(CCc2ccncc2)(Cc2cccc(Cl)c2Cl)C(=O)N1c1ccc(Br)cc1 (configuration not stated)	Peg3 prom inh 57
CCCCC1(CC)COP(=O)(OCC(Cl)(Cl)Cl)OC1 (configuration not stated)	none
CN(Cc1cccc(-c2ccncc2)c1)C(=O)Oc1ccccc1Cc1ccccc1	TWEAK-Fn14 inh 93, TROY NFkB inh 66 (no result: KKLEB cytotox, Peg3 prom inh, CF NFkB block)
Cc1ccccc1-[n+]1c(-c2ccccc2)cc(-c2ccccc2)cc1-c1ccccc1	TWEAK-Fn14 inh 89, TROY NFkB inh 63
Cc1cc(OCC(=O)N2CCC(C(N)=O)CC2)c2c3c(c(=O)oc2c1)CCCC3	TWEAK-Fn14 inh 91
O=C(Nc1ccncc1)c1cccn(Cc2ccccc2)c1=O	TWEAK-Fn14 inh 50
CC(C)(C)n1cccc1/C=C1\C(=O)NC(=O)N(c2ccccc2)C1=O	none
CN1C[C@H](CO)C[C@@H]2c3cccc4[nH]cc(c34)C[C@H]21	none
O=C(/C=C/c1ccccc1)N1Cc2ccccc2-n2nncc2C1	none
COc1ccc(-c2ccc3c(c2)CN(C(=O)NC2CCCCC2)Cc2cnnn2-3)cc1	none
CC(C)COC(=O)N1Cc2ccccc2-n2nncc2C1	none
CC(C)OCCCNC(=O)c1c(N)n(Cc2cccs2)c2nc3ccccc3nc12	none
CN1C(=O)/C(=C\c2ccc(N3CCCCCC3)cc2)C(=O)NC1=S	Peg3 prom inh 78
Fc1ccc(NC(=S)N2Cc3ccccc3-n3nncc3C2)cc1	none
CC12CC[C@H]3[C@@H](CCC4(O)C[C@H](O)CCC34/C=N/NC(=O)c3ccccc3[N+](=O)[O-])C1(O)CCC2C1=CC(=O)OC1 (some centres not stated)	Peg3 prom inh 67
CC(C)(C)n1nnnc1C(c1ccccc1)N1CCC2(CC1)C(=O)NCN2c1ccccc1 (configuration not stated)	none
Nc1ccc(-c2ccccc2)cc1	none
C=C1[C@@H](C)[C@H]2[C@H](Cc3ccccc3)NC(=O)[C@]23OC(=O)/C=C/[C@H](O)CCC[C@@H](C)C/C=C/[C@H]3[C@@H]1O	Peg3 prom inh 64, CF NFkB block 81
C=CCN1C(=O)/C(=C/c2ccc(Br)s2)C(=O)NC1=S	none
COc1ccc(CCNCc2sccc2C)cc1OC	TWEAK-Fn14 inh 77
CC1(CCCc2ccc(N(CCCl)CCCl)cc2)NC(=O)NC1=O (configuration not stated)	none
COc1ccc(/C=C2\C(=O)NC(=S)N(C)C2=O)cc1C	none
COC(=O)c1ccc(NC(=O)CSc2nc3ccc(N4C(=O)C5C6C=CC(C6)C5C4=O)cc3s2)cc1 (configuration not stated)	TWEAK-Fn14 inh 91, TROY NFkB inh 57, Peg3 prom inh 105
Cc1nc2cc(OC(=O)N(C)Cc3cccc(-c4ccncc4)c3)ccc2s1	TWEAK-Fn14 inh 93, TROY NFkB inh 66 (no result: KKLEB cytotox, Peg3 prom inh, CF NFkB block)
O=C(NN=Cc1ccc(N(CCCl)CCCl)cc1)c1cccnc1	none
CC12CC[C@H]3[C@@H](CCC4(O)C[C@H](O)CCC34/C=N/NC(=O)Cc3ccccc3)C1(O)CCC2C1=CC(=O)OC1 (some centres not stated)	none
Nc1ccc(C2(c3ccc(N)cc3)c3ccccc3-c3ccccc32)cc1	TWEAK-Fn14 inh 83, KKLEB cytotox -57, CF NFkB block 75
CCCCCn1c(NC(=O)c2ccco2)c(C(=O)OCC)c2nc3ccccc3nc21	TWEAK-Fn14 inh 81, TROY NFkB inh 62
Brc1ccc2[nH]cc(C=NN3CCCCCC3)c2c1	none
CCCCCCOc1ccc(CN2CCN(CCO)CC2)cc1	TROY NFkB inh 56
CN(Cc1cccc(-c2ccncc2)c1)C(=O)Oc1ccccc1Cl	TWEAK-Fn14 inh 75 (no result: KKLEB cytotox, Peg3 prom inh, CF NFkB block)
[Cl][Pt+2][Cl].[NH-]C1CCCCC1[NH-] (configuration not stated)	none
COc1ccc(CCn2c(O)c(C=Nc3ccc(F)cc3)c(=O)[nH]c2=O)cc1OC	none
CCN(CC)c1ccc(N=Cc2c(O)n(CCc3ccc(OC)c(OC)c3)c(=O)[nH]c2=O)cc1	TWEAK-Fn14 inh 52, Peg3 prom inh 69
COCCCn1c(-c2ccc(OC)cc2)cc(C(=O)NC2CCCCCCC2)c1C	TWEAK-Fn14 inh 64
Cc1cccc(N2C(=O)NC(=O)/C(=C\c3cccn3-c3ccc(Cl)cc3)C2=O)c1	TWEAK-Fn14 inh 61, Peg3 prom inh 104
